# Assay results taken from paper PMC7862700, “An all-to-all approach to the identification of sequence-specific readers for epigenetic DNA modifications on cytosine”.
# How the values were obtained:
# Experiment in all cases: DAPPL (digital affinity profiling via proximity ligation, sequencing); 10 mM Tris-HCl pH 7.5, 50 mM NaCl, 1 mM DTT, 4% glycerol, room temperature, 30 min; GST-TFs on glutathione beads, 16-mer random dsDNA library, 0.1% formaldehyde crosslink after washing; high values mean tight binding
# [1] = molecular target: T1, FEV (Homo sapiens, UniProt Q99581 1-238); conditions: protein: recombinant; tags: N-terminal GST; dsDNA, one strand shown
# T1 sequence: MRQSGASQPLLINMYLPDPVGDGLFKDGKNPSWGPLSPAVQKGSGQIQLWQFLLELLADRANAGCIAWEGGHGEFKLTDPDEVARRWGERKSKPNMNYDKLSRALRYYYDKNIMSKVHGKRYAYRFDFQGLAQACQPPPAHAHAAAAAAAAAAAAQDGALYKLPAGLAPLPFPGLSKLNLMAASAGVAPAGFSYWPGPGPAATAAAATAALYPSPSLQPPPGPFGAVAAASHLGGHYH
# In short: (§1)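 In yeast, human transcription factors were expressed with a GST fusion, then pulled down on glutathione beads and given DNA barcodes. Pooled with a tag-only sample, they were exposed to 200 nmole of a 16-mer random double-stranded DNA library (Tris/NaCl/DTT/glycerol buffer, room temperature, 30 min), washed, crosslinked with 0.1% formaldehyde, proximity-ligated using BsaI/T4 ligase for 1 h at 37 °C, PCR-amplified and read on an Illumina NextSeq500. Each hexamer's frequency of reads for a factor, divided by the matching frequency for the tag-only sample, gives the binding signal.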
# [2] = molecular target: ETV5 (Homo sapiens, UniProt P41161 1-510); conditions: protein: recombinant; tags: N-terminal GST; dsDNA, one strand shown
# In short: as §1
# [3] = molecular target: HSF1 (Homo sapiens, UniProt Q00613 1-529); conditions: protein: recombinant; tags: N-terminal GST; chain copies: 3; dsDNA, one strand shown
# In short: as §1
# [4] = molecular target: T2, SPIC (Homo sapiens, UniProt Q8N5J4 1-248); conditions: protein: recombinant; tags: N-terminal GST; dsDNA, one strand shown
# T2 sequence: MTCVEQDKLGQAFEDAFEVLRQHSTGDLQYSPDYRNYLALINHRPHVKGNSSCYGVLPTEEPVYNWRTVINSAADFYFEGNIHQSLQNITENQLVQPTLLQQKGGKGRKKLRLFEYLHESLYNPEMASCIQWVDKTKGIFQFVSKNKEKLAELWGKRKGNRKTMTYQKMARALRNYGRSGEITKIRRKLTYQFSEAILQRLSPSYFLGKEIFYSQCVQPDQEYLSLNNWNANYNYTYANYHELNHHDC
# In short: as §1
# [5] = molecular target: ELF4 (Homo sapiens, UniProt Q99607 1-663); conditions: protein: recombinant; tags: N-terminal GST; dsDNA, one strand shown
# In short: as §1
# [6] = molecular target: T3, ELK4 (Homo sapiens, UniProt P28324-2 1-405); conditions: protein: recombinant; tags: N-terminal GST; dsDNA, one strand shown
# T3 sequence: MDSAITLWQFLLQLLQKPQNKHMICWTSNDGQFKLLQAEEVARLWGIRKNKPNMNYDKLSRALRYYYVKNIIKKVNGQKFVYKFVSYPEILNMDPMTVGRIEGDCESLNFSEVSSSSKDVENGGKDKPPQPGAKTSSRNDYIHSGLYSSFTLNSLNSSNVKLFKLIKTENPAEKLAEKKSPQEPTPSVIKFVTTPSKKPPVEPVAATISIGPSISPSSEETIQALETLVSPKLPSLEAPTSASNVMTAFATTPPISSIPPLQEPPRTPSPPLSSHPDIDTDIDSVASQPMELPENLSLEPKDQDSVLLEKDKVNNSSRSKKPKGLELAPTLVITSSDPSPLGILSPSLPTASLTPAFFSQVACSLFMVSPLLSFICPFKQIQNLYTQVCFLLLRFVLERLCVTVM
# In short: as §1
# [7] = molecular target: T4, ETV2 (Homo sapiens, UniProt O00321 1-342); conditions: protein: recombinant; tags: N-terminal GST; dsDNA, one strand shown
# T4 sequence: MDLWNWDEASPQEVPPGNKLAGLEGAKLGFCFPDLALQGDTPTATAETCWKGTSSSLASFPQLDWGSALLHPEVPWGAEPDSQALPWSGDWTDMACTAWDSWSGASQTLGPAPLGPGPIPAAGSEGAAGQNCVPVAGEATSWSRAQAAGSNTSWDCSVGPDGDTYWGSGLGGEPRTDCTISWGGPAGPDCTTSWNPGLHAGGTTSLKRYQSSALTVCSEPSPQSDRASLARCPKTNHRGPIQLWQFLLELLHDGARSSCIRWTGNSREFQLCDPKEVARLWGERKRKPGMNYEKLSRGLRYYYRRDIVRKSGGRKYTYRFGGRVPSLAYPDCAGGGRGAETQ
# In short: as §1
# [8] = molecular target: T5, ELF3 (Homo sapiens, UniProt P78545 1-371); conditions: protein: recombinant; tags: N-terminal GST; dsDNA, one strand shown
# T5 sequence: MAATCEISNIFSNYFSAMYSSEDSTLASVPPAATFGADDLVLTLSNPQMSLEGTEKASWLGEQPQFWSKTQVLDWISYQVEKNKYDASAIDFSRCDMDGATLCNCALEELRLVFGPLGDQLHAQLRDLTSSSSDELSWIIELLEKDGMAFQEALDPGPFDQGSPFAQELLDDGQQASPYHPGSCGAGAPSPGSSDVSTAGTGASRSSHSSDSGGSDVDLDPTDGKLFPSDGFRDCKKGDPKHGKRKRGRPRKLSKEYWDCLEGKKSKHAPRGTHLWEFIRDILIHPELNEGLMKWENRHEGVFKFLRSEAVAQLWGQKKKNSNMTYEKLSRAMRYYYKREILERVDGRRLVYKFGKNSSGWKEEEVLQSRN
# In short: as §1
# [9] = molecular target: CRX (Homo sapiens, UniProt O43186 1-299); conditions: protein: recombinant; tags: N-terminal GST; dsDNA, one strand shown
# In short: as §1
# [10] = molecular target: ETV1 (Homo sapiens, UniProt P50549 1-477); conditions: protein: recombinant; tags: N-terminal GST; dsDNA, one strand shown
# In short: as §1
# [11] = molecular target: T6, ERF (Homo sapiens, UniProt P50548 1-548); conditions: protein: recombinant; tags: N-terminal GST; dsDNA, one strand shown
# T6 sequence: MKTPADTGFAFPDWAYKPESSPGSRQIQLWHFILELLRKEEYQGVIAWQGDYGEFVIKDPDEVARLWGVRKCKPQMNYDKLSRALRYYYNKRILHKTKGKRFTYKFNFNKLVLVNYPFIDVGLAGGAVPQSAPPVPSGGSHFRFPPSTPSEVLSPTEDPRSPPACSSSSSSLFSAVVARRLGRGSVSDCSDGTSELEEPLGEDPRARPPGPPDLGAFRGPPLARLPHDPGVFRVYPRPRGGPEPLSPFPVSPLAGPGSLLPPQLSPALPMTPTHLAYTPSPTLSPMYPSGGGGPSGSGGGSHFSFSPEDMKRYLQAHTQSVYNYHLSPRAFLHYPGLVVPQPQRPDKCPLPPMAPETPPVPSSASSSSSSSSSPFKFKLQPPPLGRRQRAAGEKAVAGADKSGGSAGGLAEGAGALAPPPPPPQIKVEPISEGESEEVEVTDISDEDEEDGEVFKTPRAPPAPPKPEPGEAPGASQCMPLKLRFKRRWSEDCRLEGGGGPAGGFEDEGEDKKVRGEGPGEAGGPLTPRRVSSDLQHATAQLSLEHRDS
# In short: as §1
# [12] = molecular target: T7, ETV3L (Homo sapiens, UniProt Q6ZN32 1-361); conditions: protein: recombinant; tags: N-terminal GST; dsDNA, one strand shown
# T7 sequence: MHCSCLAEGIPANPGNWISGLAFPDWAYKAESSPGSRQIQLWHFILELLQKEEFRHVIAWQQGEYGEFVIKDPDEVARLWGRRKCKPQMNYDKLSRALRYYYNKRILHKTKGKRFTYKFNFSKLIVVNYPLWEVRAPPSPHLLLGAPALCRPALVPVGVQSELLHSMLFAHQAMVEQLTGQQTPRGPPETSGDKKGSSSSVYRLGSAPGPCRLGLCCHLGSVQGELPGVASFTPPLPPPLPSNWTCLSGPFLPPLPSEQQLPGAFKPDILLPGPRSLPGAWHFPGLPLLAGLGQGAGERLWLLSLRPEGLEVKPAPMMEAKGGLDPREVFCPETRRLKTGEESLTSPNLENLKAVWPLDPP
# In short: as §1
# [13] = molecular target: T8, ETS2 (Homo sapiens, UniProt P15036 1-469); conditions: protein: recombinant; tags: N-terminal GST; dsDNA, one strand shown
# T8 sequence: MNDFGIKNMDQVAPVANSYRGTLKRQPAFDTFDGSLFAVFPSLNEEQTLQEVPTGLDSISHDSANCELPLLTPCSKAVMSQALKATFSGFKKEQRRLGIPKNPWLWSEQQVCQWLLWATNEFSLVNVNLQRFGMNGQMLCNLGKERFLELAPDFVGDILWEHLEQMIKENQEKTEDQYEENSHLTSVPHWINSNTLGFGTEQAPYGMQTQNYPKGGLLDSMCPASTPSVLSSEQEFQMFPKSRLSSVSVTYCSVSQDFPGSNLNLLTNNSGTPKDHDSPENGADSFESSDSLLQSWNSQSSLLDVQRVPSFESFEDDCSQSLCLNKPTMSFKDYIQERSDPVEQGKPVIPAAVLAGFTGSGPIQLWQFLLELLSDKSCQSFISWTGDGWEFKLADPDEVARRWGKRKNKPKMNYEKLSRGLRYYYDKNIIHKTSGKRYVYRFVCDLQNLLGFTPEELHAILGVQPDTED
# In short: as §1
# [14] = molecular target: T9, SPDEF (Homo sapiens, UniProt O95238 1-335); conditions: protein: recombinant; tags: N-terminal GST; dsDNA, one strand shown
# T9 sequence: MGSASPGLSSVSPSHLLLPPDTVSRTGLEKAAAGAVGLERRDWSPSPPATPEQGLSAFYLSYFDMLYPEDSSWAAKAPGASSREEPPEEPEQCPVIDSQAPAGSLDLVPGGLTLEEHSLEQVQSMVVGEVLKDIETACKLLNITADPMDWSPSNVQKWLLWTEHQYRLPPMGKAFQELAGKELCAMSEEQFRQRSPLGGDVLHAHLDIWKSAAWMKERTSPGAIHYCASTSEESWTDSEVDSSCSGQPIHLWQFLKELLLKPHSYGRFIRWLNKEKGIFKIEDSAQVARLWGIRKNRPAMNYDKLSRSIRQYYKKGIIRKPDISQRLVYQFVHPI
# In short: as §1
# [15] = molecular target: T10, ETV7 (Homo sapiens, UniProt Q9Y603 1-341); conditions: protein: recombinant; tags: N-terminal GST; dsDNA, one strand shown
# T10 sequence: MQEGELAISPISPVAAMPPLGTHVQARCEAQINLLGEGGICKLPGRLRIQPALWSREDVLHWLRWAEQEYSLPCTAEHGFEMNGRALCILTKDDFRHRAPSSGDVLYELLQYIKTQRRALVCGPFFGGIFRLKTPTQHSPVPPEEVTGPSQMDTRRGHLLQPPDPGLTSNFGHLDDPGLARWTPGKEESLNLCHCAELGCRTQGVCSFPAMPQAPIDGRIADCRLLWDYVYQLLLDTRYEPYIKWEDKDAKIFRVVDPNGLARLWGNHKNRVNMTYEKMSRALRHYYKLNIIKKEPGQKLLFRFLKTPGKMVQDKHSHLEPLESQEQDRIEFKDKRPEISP
# In short: as §1
# [16] = molecular target: T11, ELF5 (Homo sapiens, UniProt Q9UKW6-2 1-255); conditions: protein: recombinant; tags: N-terminal GST; dsDNA, one strand shown
# T11 sequence: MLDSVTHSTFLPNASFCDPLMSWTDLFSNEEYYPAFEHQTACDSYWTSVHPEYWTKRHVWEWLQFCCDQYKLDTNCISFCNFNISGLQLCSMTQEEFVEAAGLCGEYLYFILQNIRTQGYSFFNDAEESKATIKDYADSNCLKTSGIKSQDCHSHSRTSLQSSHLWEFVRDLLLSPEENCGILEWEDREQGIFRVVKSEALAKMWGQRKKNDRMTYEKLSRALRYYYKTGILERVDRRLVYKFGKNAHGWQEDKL
# In short: as §1
# [17] = molecular target: T12, ETV3 (Homo sapiens, UniProt P41162-2 1-143); conditions: protein: recombinant; tags: N-terminal GST; dsDNA, one strand shown
# T12 sequence: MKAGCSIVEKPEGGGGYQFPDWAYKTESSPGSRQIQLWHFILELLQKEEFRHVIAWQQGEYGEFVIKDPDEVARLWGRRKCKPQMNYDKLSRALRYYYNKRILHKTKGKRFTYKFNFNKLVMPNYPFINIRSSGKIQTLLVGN
# In short: as §1
# [18] = molecular target: ETV6 (Homo sapiens, UniProt P41212 1-452); conditions: protein: recombinant; tags: N-terminal GST; dsDNA, one strand shown
# In short: as §1
# HSF1, sequence (Q00613 whole entry): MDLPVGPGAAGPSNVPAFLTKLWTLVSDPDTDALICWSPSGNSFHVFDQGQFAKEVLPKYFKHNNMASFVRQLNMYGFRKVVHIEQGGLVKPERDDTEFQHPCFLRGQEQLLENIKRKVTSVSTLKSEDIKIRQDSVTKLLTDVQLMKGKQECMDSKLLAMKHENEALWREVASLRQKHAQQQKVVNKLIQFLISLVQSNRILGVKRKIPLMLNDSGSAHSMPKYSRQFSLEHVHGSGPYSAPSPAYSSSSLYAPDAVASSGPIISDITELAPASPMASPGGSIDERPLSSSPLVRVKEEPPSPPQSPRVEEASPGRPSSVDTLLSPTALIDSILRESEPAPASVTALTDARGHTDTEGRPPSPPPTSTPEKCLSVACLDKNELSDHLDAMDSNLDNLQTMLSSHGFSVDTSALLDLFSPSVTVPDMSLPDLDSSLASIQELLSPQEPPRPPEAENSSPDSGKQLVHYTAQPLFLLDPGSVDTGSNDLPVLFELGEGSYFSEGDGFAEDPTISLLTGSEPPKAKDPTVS
# CRX, sequence (O43186 whole entry): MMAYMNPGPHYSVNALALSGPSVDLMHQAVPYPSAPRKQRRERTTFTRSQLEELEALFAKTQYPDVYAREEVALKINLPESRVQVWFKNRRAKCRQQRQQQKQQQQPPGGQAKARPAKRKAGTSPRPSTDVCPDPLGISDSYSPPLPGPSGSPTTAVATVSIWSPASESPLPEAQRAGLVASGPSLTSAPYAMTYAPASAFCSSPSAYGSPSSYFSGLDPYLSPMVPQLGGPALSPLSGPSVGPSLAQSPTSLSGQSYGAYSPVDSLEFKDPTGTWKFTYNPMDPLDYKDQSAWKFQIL
# ETV1, sequence (P50549 whole entry): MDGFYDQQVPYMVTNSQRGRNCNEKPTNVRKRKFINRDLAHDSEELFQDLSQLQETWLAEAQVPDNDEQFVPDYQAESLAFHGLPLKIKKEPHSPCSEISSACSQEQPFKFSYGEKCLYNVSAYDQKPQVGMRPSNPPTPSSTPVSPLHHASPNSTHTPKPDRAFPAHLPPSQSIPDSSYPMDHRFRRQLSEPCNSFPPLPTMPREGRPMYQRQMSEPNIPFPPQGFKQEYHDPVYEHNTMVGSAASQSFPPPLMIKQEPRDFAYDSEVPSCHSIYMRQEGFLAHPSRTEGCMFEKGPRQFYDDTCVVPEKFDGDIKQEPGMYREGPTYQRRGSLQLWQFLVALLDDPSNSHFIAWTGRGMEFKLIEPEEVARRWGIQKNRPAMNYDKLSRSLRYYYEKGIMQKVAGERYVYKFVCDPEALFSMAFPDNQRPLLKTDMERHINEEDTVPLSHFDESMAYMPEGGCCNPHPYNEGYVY
# ETV5, sequence (P41161 whole entry): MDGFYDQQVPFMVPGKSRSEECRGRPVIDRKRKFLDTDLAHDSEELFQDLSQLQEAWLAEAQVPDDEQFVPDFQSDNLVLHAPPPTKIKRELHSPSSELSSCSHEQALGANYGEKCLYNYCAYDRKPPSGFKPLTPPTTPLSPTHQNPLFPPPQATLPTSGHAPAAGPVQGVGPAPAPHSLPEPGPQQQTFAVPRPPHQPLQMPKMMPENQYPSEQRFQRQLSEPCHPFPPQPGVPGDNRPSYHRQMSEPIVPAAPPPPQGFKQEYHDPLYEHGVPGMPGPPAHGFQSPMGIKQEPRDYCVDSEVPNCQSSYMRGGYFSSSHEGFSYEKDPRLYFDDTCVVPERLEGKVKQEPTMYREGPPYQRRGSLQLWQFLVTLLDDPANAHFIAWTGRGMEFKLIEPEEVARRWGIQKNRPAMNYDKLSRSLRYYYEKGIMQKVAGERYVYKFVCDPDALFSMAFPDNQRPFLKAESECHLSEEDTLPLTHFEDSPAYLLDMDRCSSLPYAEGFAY
# ELF4, sequence (Q99607 whole entry): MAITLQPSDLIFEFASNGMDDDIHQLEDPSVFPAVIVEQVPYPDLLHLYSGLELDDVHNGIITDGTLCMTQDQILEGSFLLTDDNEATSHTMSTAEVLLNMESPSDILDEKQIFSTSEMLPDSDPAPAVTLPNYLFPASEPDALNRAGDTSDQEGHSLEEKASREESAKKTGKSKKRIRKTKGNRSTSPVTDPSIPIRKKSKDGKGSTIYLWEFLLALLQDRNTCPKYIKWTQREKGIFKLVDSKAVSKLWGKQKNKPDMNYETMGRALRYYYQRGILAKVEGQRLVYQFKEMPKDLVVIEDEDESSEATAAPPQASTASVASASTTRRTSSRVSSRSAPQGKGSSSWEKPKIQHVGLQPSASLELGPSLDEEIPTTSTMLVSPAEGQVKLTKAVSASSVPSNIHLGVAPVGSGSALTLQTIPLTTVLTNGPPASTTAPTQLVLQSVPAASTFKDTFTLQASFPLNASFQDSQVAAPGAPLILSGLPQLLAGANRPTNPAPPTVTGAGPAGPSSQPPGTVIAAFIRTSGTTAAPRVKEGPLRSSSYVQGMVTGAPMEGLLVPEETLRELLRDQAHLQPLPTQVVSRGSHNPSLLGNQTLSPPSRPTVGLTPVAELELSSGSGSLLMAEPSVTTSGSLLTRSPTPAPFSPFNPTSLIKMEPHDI
# ETV6, sequence (P41212 whole entry): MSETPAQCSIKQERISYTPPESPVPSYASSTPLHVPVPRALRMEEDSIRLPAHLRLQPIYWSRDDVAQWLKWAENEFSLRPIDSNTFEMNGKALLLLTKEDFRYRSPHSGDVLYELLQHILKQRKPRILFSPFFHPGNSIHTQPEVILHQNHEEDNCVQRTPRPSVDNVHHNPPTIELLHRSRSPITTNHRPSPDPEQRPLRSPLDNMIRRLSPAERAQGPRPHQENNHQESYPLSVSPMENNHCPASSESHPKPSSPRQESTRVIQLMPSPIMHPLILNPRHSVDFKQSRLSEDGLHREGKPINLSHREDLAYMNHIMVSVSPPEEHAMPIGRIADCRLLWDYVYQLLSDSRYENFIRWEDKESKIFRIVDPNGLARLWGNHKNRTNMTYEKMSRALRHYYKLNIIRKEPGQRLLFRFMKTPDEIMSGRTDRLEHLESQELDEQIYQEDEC
sequence,measurement,setting,value
TACACA,binding signal,[1],"1.21 fold enrichment (6-mer frequency, TF over GST control)"
same,binding signal,[2],"1.2 fold enrichment (6-mer frequency, TF over GST control)"
same,binding signal,[3],"1.05 fold enrichment (6-mer frequency, TF over GST control)"
same,binding signal,[4],"1.35 fold enrichment (6-mer frequency, TF over GST control)"
same,binding signal,[5],"1.2 fold enrichment (6-mer frequency, TF over GST control)"
same,binding signal,[6],"1.26 fold enrichment (6-mer frequency, TF over GST control)"
same,binding signal,[7],"1.12 fold enrichment (6-mer frequency, TF over GST control)"
same,binding signal,[8],"1.22 fold enrichment (6-mer frequency, TF over GST control)"
same,binding signal,[9],"1.09 fold enrichment (6-mer frequency, TF over GST control)"
same,binding signal,[10],"1.2 fold enrichment (6-mer frequency, TF over GST control)"
same,binding signal,[11],"1.24 fold enrichment (6-mer frequency, TF over GST control)"
same,binding signal,[12],"1.15 fold enrichment (6-mer frequency, TF over GST control)"
same,binding signal,[13],"1.16 fold enrichment (6-mer frequency, TF over GST control)"
same,binding signal,[14],"1.27 fold enrichment (6-mer frequency, TF over GST control)"
same,binding signal,[15],"1.19 fold enrichment (6-mer frequency, TF over GST control)"
same,binding signal,[16],"1.13 fold enrichment (6-mer frequency, TF over GST control)"
same,binding signal,[17],"1.13 fold enrichment (6-mer frequency, TF over GST control)"
same,binding signal,[18],"1.21 fold enrichment (6-mer frequency, TF over GST control)"
